# High-throughput results: PubChem BioAssay, several laboratories
# PfHsp90 yeast 2: inhibits growth of yeast expressing Plasmodium falciparum Hsp90. S. cerevisiae expressing PfHsp90, BacTiter-Glo ATP, 48 h; yeast lacking PDR1 and PDR3 efflux regulators. inhibition, % at 9.4 µM. actives 0.32% (n = 310,000). AID 504621;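 active = every replicate shows inhibition above about 80%, whatever the replicate mean, limit read from the data; inconclusive = mean inhibition reaches the set limit but some replicate falls short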;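 also: 0% = DMSO neutral controls and 100% = 20 µM radicicol positive controls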
# SKKanGAS inh: SKKanGAS growth inhibition | inhibition, % at 7.5 µM | AID 1662 | S. pyogenes SKKanGAS, kanamycin growth, BacTiter-Glo, 6 h | actives 1.3% (n = 300,000);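 active = mean replicate score, as percent of positive control median, at least 50; inconclusive = mean below 50 but one replicate at or above 50; inactive = mean and every replicate below 50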;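 also: strain carries kanamycin resistance gene driven by streptokinase promoter and grows in 40 µg/ml kanamycin; loss of luminescence reflects streptokinase promoter inhibition or plain growth inhibition; 0% = median of DMSO wells and 100% = positive control at its reference dose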
# tim10-1 inh: tim10-1 yeast growth inhibition. S. cerevisiae tim10-1 ts strain growth, BacTiter-Glo, 24 h. actives 2.2% (n = 330,000). inhibition, % at 20 µM;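 active = inhibition of at least 40%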;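 also: mutant grown at 25 °C; 0% = DMSO wells with yeast and 100% = wells holding no yeast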
# Calb FLC: C. albicans growth modulation with fluconazole. growth inhibition, % (test concentration not listed). AID 1979. actives 0.57% (n = 300,000). C. albicans CaCi-2 (fluconazole-resistant clinical isolate) + fluconazole, Alamar Blue growth, 48 h;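 active = growth inhibition above about 58% in most replicates, limit read from the data, passing the limit was not always enough; inconclusive = exactly half the replicates above a set limit; inactive = most replicates below a set limit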;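 also: all wells also contain fluconazole at 8 µg/ml as a sub-toxic cotreatment; 0% = median of DMSO wells and 100% = median of geldanamycin control wells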
# tim23-1 inh: inhibits growth of tim23-1 mutant yeast; S. cerevisiae tim23-1 growth, BacTiter-Glo luminescence, 24 h; inhibition, % at 20 µM; actives 1.3% (n = 330,000); AID 463212;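 active = growth inhibition of the mutant yeast at or above 50%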;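 also: temperature-sensitive mutant grown at 25 °C; plate controls were DMSO-treated mutant yeast for no effect and medium wells lacking yeast for full effect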
# TIM10 inh: TIM10 yeast growth inhibition; inhibition, % at 10 µM; AID 463195; S. cerevisiae TIM10 strain growth, BacTiter-Glo luminescence, 24 h; actives 1.4% (n = 330,000);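 active = inhibition of 40% or more at the single tested concentration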;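 also: wild-type TIM10 isogenic control strain grown at permissive 25 °C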
# tim10 confirm: TIM10 yeast growth inhibition, confirmed. shares compounds with TIM10 inh. actives 63% (n = 4,600). S. cerevisiae tim10 strain growth, BacTiter-Glo luminescence, 24 h. inhibition, % at 10 µM;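 active = inhibition of yeast growth at or above a set limit in either of two replicates at 10 µM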;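 also: this counterscreen used the strain with wild-type TIM10; 0% = yeast with DMSO and 100% = medium wells lacking yeast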
# tim23-1 confirm: confirmation of tim23-1 mutant yeast growth inhibitors. shares compounds with tim23-1 inh. S. cerevisiae tim23-1 growth, BacTiter-Glo luminescence, 24 h. inhibition, % at 20 µM. actives 83% (n = 4,400);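 active = inhibition above about 39% in either of two replicate wells at 20 µM, limit read from the data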;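 also: temperature-sensitive tim23-1 mutant grown at 25 °C; 0% = DMSO wells with yeast and 100% = medium wells without yeast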
# Active calls of the source: *; ? = inconclusive; nt = no result shown; + = active, no number. Only some compounds are listed: those with a hit (about 4.7% of all), similar ones and a draw of the others.
SMILES,PfHsp90 yeast 2,SKKanGAS inh,tim10-1 inh,Calb FLC,tim23-1 inh,TIM10 inh,tim23-1 confirm,others
Cc1nc2cc(-c3ccccc3)nn2c(C)c1CCC(=O)N1CCC2(CC1)OCCO2,nt,-6.9,24.0,30.7,13.7,28.6,nt,
N#Cc1ccccc1Cn1cc(C(=O)c2cccs2)c2ccccc21,4.8,12.6,8.0,6.4,61.4*,22.3,12.7,
COC(=O)C1=C(c2cccc(OCc3ccccc3)c2)C[C@@H]2CC[C@H]1N2C(=O)NCc1ccccc1OC,5.7,nt,7.6,nt,19.3,-4.8,nt,
CCC(C)(C)n1nnnc1C(c1cccs1)N1CC=C(c2ccc(F)cc2)CC1 (stereo not given),-3.7,-3.3,21.1,1.3,57.0*,39.5,51.9*,
Cc1ccc(C2=NC(C)(C)N3C2C3c2ccc([N+](=O)[O-])cc2)cc1 (stereo not given),16.7,7.4,5.0,-0.3,10.9,20.6,nt,
C[N+](C)(C)CCc1ccc(O)cc1,0.3,-1.2,-10.5,5.5,-15.9,-0.5,nt,
CC12C=CC(=O)C=C1CCC1C2C(O)CC2(C)C1CCC2(C)O (stereo not given),-6.4,nt,nt,nt,nt,nt,nt,
CC(C)(C)c1ccc(O)c(N=Cc2c(O)ccc3ccccc23)c1,-15.2,86.7*,14.2,-4.2,51.5*,36.5,54.4*,
CC(=O)OC1CCC2(C)C(CC(=O)C3C2CCC2(C)C(OC(C)=O)CCC32)C1 (stereo not given),-5.8,nt,nt,nt,nt,nt,nt,
O=c1c2ccccc2nc(/C=C/c2ccccc2F)n1-c1ccccc1O,8.3,24.3,29.9,1.5,54.2*,32.7,48.5*,
COC(=O)C1=C(c2ccc(F)cc2F)C[C@@H]2CC[C@H]1N2C,-12.3,nt,-3.5,nt,10.3,-4.3,nt,
CCc1ccc(-c2nn(Cc3ccccc3)cc2C=O)cc1,-42.4,6.6,32.5,11.5,54.3*,29.7,58.0*,
CCCCCCCCn1sccc1=O,+,nt,-129.1,nt,65.2*,53.8*,-91.5,tim10 confirm=57.8*
CC(=O)O[C@H]1[C@H]2O[C@]23[C@@H]2CC[C@]4(O)C[C@@H](O)CC[C@]4(C)C2CC[C@]3(C)[C@H]1c1ccc(=O)oc1 (stereo not given in full),23.4,nt,6.9,nt,8.6,6.3,nt,
COc1cccc(C2CC3C(=O)C=CC2N3Cc2ccccc2)c1 (stereo not given),4.3,10.8,37.8,3.0,54.6*,39.8,47.2*,
CC(=O)C1CCC2C3CCC4CC(O)CCC4(C)C3CCC12C (stereo not given),12.2,7.9,34.4,-5.0,55.6*,11.4,49.1*,
O=c1[nH]c(O)c(/C=C2/C=CC(c3cc(Cl)ccc3Cl)=N2)c(=O)[nH]1,-10.6,-7.7,32.0,2.0,53.6*,51.7*,58.6*,tim10 confirm=51.7*
NS(=O)(=O)c1ccc(N=Cc2c(O)n(C3CCCCC3)c(=O)n(C3CCCCC3)c2=O)cc1,-6.4,50.6*,24.0,?,51.8*,32.2,46.0*,
C=CCN1C(=O)/C(=C/c2ccc(Br)s2)C(=O)NC1=S,?,-0.1,21.4,1.8,55.8*,17.1,72.5*,
COC1C(O)C(C)OC(OC2C(Oc3cccc4c(O)c5c(=O)oc6ccc(C)c7c(=O)oc(c34)c5c67)OC(C)C(O)C2O)C1O (stereo not given),-28.5,nt,nt,nt,nt,nt,nt,
COc1ccc(NC2Oc3cc4c(cc3C(c3cc(OC)c(OC)c(OC)c3)C2C)OCO4)cc1 (stereo not given),20.1,nt,nt,nt,nt,nt,nt,
c1ccc(Nc2ccc(Nc3ccccc3)cc2)cc1,3.0,nt,30.6,nt,22.2,15.4,nt,
C/C(CC(c1ccccc1)c1c(O)c2ccccc2oc1=O)=N\Nc1ccc([N+](=O)[O-])cc1[N+](=O)[O-] (stereo not given),-14.1,-4.7,38.5,-3.3,32.1,34.0,nt,
CCN1CCN(C(=O)COc2ccc3oc4c(c3c2)CCCC4)CC1,1.5,nt,11.7,nt,9.9,4.9,nt,
Cc1ccc(S(=O)(=O)Oc2ccccc2C=C2C(=O)N(C)C(=O)N(C)C2=O)cc1,-3.6,-0.3,32.8,-1.7,72.9*,38.4,75.4*,
SMILES,PfHsp90 yeast 2,SKKanGAS inh,tim10-1 inh,Calb FLC,tim23-1 inh,TIM10 inh,tim23-1 confirm,others
O=Cc1cn(Cc2ccc(Br)cc2)c2ccccc12,-53.4,22.6,26.9,-4.3,59.5*,24.5,39.0,
CN1C(=O)C(=Cc2ccccc2OCc2ccc(Cl)cc2)C(=O)N(C)C1=O,8.4,3.5,18.3,-7.2,66.7*,24.2,79.5*,
O=C(O)c1cn(Cc2ccccc2)nc1-c1ccccc1,nt,1.3,3.4,-1.7,18.7,6.6,nt,
C=CCC1(Cc2ccsc2)C(=O)NC(=O)NC1=O,2.4,nt,nt,nt,nt,nt,nt,
Cc1cc(C=C2C(=O)NC(=S)NC2=O)c(C)n1C1CCCC1,-9.7,-8.5,38.4,4.2,55.3*,46.2*,54.8*,tim10 confirm=45.0*
N#CC(C#N)=C(C#N)c1ccc(Nc2ccccc2)cc1,-0.3,5.9,16.4,5.9,57.0*,-21.0,20.4,
O=Cc1cn(Cc2c(F)cccc2Cl)nc1-c1ccccc1,4.8,-5.4,39.3,-5.2,55.0*,38.8,40.4*,
CCC(C(=O)N1CCC2(CC1)OCCO2)n1c2ccccc2c2nc(=O)cc(C)n21 (stereo not given),7.3,-2.2,10.9,1.9,6.5,13.5,nt,
CC1c2ccccc2-n2nncc2CN1C (stereo not given),4.1,nt,nt,nt,nt,nt,nt,
CC1=Nc2ccccc2/C1=C/c1c(O)[nH]c(=O)[nH]c1=O,17.7,-3.0,-10.7,-3.2,1.5,0.1,nt,
NC(N)=N/N=C/c1ccc(N(c2ccccc2)c2ccccc2)cc1,24.0,105.2*,-27.4,93.6*,70.7*,22.4,27.3*,
CCC1CN1P(=O)(c1ccccc1)N1CC1CC (stereo not given),28.3,nt,nt,nt,nt,nt,nt,
COc1cc(/C=C/[N+](=O)[O-])ccc1OC(=O)c1cccnc1,108.9*,7.3,-63.2,13.2,84.5*,34.1,-25.3,
CC(O)C1C=CC=CC(=O)OC2CC3OC4C5OC5(C)C(O)CC4(COC(=O)C(O)C(C)CCO1)C2(C)C31CO1 (stereo not given),-4.2,nt,nt,nt,nt,nt,nt,
CCCCCCCCc1ccc(O)cc1,19.9,nt,16.5,nt,50.5*,-1.5,39.5*,
